Results from PubChem BioAssay (NCATS).
Records with an inconclusive call do not appear. Values without a mark were called inactive. Activity calls are given as the source filed them. Unless noted, the call rests on the fitted dose curve; in most records, active means well fitted inhibition curve with a large enough effect; inconclusive means small, poorly fitted or top-dose-only effect; inactive means no such curve, though single readings can be large or run the other way.

Target: Atrial natriuretic peptide receptor 2 (Homo sapiens) (UniProt P20594)
Sequence (P20594 whole entry, looked up): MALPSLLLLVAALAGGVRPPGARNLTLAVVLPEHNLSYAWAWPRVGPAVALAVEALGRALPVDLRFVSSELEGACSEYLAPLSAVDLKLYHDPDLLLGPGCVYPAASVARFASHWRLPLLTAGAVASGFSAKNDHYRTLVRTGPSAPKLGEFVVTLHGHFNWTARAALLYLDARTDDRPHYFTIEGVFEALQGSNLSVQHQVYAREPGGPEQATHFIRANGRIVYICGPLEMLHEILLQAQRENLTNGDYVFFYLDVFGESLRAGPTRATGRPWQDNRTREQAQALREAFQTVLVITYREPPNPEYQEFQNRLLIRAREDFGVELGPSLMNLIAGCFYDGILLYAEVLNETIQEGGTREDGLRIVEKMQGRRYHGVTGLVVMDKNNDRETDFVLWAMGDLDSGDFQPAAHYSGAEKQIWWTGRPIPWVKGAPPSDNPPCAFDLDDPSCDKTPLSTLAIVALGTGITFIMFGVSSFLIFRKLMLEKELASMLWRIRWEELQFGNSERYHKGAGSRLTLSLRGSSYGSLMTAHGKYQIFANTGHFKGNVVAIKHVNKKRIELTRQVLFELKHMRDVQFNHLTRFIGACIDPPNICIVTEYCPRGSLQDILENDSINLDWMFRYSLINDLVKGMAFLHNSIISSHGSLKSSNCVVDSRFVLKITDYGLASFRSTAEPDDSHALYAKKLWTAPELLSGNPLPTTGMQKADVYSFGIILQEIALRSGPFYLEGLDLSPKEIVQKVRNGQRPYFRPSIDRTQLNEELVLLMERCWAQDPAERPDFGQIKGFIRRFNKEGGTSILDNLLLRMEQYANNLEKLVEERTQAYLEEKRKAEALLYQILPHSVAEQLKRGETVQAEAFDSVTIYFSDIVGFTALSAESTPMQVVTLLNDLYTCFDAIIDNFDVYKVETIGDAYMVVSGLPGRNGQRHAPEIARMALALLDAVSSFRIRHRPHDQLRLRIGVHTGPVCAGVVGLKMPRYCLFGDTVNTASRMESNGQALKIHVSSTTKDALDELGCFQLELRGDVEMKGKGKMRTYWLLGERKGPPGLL
Assay: Natriuretic polypeptide receptor (hNpr2) antagonism - Pilot subtype selectivity assay (AID 1347050; calls by dose curve; further: potency means the concentration at half of the fitted maximal effect; on activity change, negative = inhibition: on the % scale 0 is the no-effect control and ±100 the full control effect)
Conditions: NPR2-expressing cells, cGMP antagonist-mode read-out; series mostly up to 38.3 µM; activity change, negative = inhibition: at the top concentration
How it was run: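 cGMP-sensor HEK293/hNpr2 cells; 2% GloSensor reagent 2 h RT; compounds 30 min; baseline luminescence read; 1 nM hNppC agonist 20 min RT; final luminescence read by CCD camera. Antagonism = reduced post-agonist signal.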

| Structure (SMILES) | activity change, negative = inhibition | Potency |
| --- | --- | --- |
| CN(C(=O)Cc1ccc(Cl)c(Cl)c1)C(CN1CCCC1)c1cccc(OCC(=O)O)c1 (centres undefined) | -0.818% | – |
| CC1(C(=O)O)C2CCC(O2)C1(C)C(=O)O (centres undefined) | -11.5% | – |
| C=CCN1CCc2cccc3c2[C@H]1Cc1ccc(O)c(O)c1-3 | -3.71% | – |
| COC(=O)N1CCN(C(=O)Cc2ccc(Cl)c(Cl)c2)C(CN2CCCC2)C1 (centres undefined) | -10.1% | – |
| CCCCCCC(C)(C)c1ccc([C@@H]2C[C@H](O)CC[C@H]2CCCO)c(O)c1 | 3.52% | – |
| Nc1ccc(CCN2CCN(c3cccc(C(F)(F)F)c3)CC2)cc1 | 10% | – |
| N[C@@H](Cn1oc(=O)[nH]c1=O)C(=O)O | 10.5% | – |
| CO[C@H]1CC=C2CCN3CCC4=C(CC(=O)OC4)[C@]23C1 | 1.52% | – |
| Cc1o[nH]c(=O)c1CC(N)C(=O)O (centres undefined) | 0.734% | – |
| C[N+]1(C)CCc2cc3c(cc2[C@H]1[C@@H]1OC(=O)c2c1ccc1c2OCO1)OCO3 | 0.825% | – |
| Oc1ccc2c3c1O[C@H]1c4[nH]c5ccccc5c4C[C@@]4(O)C(C2)N(CC2CC2)CCC314 (some centres undefined) | -14% | – |
| CCCCCCCCCCCCCC(=O)O[C@@H]1[C@@H](C)[C@@]2(O)[C@@H](C=C(CO)C[C@@]3(O)C(=O)C(C)=C[C@@H]23)C2C(C)(C)[C@@]21OC(C)=O (some centres undefined) | – | 0.0066 µM (active) |
| N#C/C(=C/c1ccc(O)c(O)c1)C(N)=S | -5.84% | – |
| Oc1ccc2c3c1O[C@H]1c4oc5ccccc5c4C[C@@]4(O)C(C2)N(CC2CC2)CCC314 (some centres undefined) | 0.627% | – |
| CNc1ccc2oc(C[C@H]3O[C@@]4(CC[C@H]3C)O[C@H]([C@H](C)C(=O)c3ccc[nH]3)[C@H](C)C[C@H]4C)nc2c1C(=O)O | -21.1% | – |
| NC(C(=O)O)c1cc(=O)[nH]o1 (centres undefined) | -0.653% | – |
| CN1CC[C@@]2(C)c3cc(O)ccc3N(C)C12 (some centres undefined) | -20.8% | – |
| CN(N=O)c1ccc(O)c(O)c1 | -1.96% | – |
| O=C1C=CC(=O)C=C1 | 3.19% | – |
| C[C@H](N)CN1CCc2ccc(Br)cc21 | -23.5% | – |
| NC(=O)COc1c(F)cc(SCCNS(=O)(=O)c2ccccc2)cc1F | -14.8% | – |
| C=CCN1C[C@@H](C)N([C@H](c2ccc(C(=O)N(CC)CC)cc2)c2cccc(OC)c2)C[C@@H]1C | -5.04% | – |
| C=CCN1CCC23c4c5ccc(O)c4O[C@H]2C(=O)CC[C@@]3(O)C1C5 (some centres undefined) | -2.21% | – |
| CCCN1CCc2cc(O)cc3c2[C@H]1Cc1ccc(O)c(O)c1-3 | 2.96% | – |
| CCCn1c(=O)c2[nH]c(C3CCCC3)nc2n(CCCOC(=O)c2ccc(S(=O)(=O)F)cc2)c1=O | -2.07% | – |

Tested on: not listed separately
Assay: NS1 protein of Zika virus - qHTS assay to identify small molecule inhibitors in human HEK 293 cells (AID 1347053);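 further: plate controls were infected untreated cells for no effect and uninfected cells for full effect; nearly all actives have a fitted effect of over 55% in size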
Conditions: HEK293 ZIKV MR766 infection, NS1 TR-FRET, 24 h; series mostly up to 46.1 µM; activity change, negative = inhibition: at the top concentration
How it was run: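 HEK 293 cells pretreated with compound for 1 h, then infected with ZIKV MR766 (MOI 0.5) for 24 h at 37 C. NS1 detected by TR-FRET with two anti-NS1 antibodies; normalized to uninfected (0%) and infected (100%) wells.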

| Structure (SMILES) | activity change, negative = inhibition |
| --- | --- |
| CN(C(=O)Cc1ccc(Cl)c(Cl)c1)C(CN1CCCC1)c1cccc(OCC(=O)O)c1 (centres undefined) | 3.36% |
| COC(=O)N1CCN(C(=O)Cc2ccc(Cl)c(Cl)c2)C(CN2CCCC2)C1 (centres undefined) | 0.622% |
| Nc1ccc(CCN2CCN(c3cccc(C(F)(F)F)c3)CC2)cc1 | 0.636% |
| C[C@]12Cc3cn4c(nc3C=C1CCC1C2CC[C@@]2(C)[C@H]1CC[C@@]2(O)C#N)nc1ccccc14 (some centres undefined) | 5.29% |
| CN(N=O)c1cc(O)ccc1O | 27.5% |
| [Cl-].[Cl][Pt].[NH2-].[NH2-].c1ccncc1 | 7.49% |
| C[C@H](N)Cc1cccc(C(F)(F)F)c1 | 4.86% |
| N[C@@H](Cn1oc(=O)[nH]c1=O)C(=O)O | 5.35% |
| CO[C@H]1CC=C2CCN3CCC4=C(CC(=O)OC4)[C@]23C1 | 2.3% |
| Cc1o[nH]c(=O)c1CC(N)C(=O)O (centres undefined) | -0.755% |
| C[N+]1(C)CCc2cc3c(cc2[C@H]1[C@@H]1OC(=O)c2c1ccc1c2OCO1)OCO3 | -4.39% |
| Oc1ccc2c3c1O[C@H]1c4[nH]c5ccccc5c4C[C@@]4(O)C(C2)N(CC2CC2)CCC314 (some centres undefined) | 28.7% |
| O=C(NC1CN2CCC1CC2)c1cc2ccoc2cn1 (centres undefined) | -1.47% |
| C[C@H]1C2Cc3ccc(O)cc3[C@@]1(C)CCN2CC1CC1 | -23.4% |
| N#C/C(=C/c1ccc(O)c(O)c1)C(N)=S | -1.1% |
| Nc1cc2c(ncn2CCOCP(=O)(O)O)c(=O)[nH]1 | -1.4% |
| NC(C(=O)O)c1cc(=O)[nH]o1 (centres undefined) | 9.63% |
| CN1CC[C@@]2(C)c3cc(O)ccc3N(C)C12 (some centres undefined) | 0.455% |
| O=c1ccc2[nH]cc(C3=CCNCC3)c2[nH]1 | -6.39% |
| CN(N=O)c1ccc(O)c(O)c1 | 5.63% |
| O=C1C=CC(=O)C=C1 | -17.2% |
| CC(C)(C)OC(=O)NC1[C@H]2CNC[C@@H]12 (some centres undefined) | 23% |
| C[C@H](N)CN1CCc2ccc(Br)cc21 | 13.2% |
| NC(=O)COc1c(F)cc(SCCNS(=O)(=O)c2ccccc2)cc1F | -13.1% |
| C=CCN1CCC23c4c5ccc(O)c4O[C@H]2C(=O)CC[C@@]3(O)C1C5 (some centres undefined) | -9.92% |
| CCCN1CCc2cc(O)cc3c2[C@H]1Cc1ccc(O)c(O)c1-3 | 4.33% |
| CCCn1c(=O)c2[nH]c(C3CCCC3)nc2n(CCCOC(=O)c2ccc(S(=O)(=O)F)cc2)c1=O | 10.9% |

Target: Tyrosine-protein phosphatase non-receptor type substrate 1 (Homo sapiens) + Leukocyte surface antigen CD47 (Homo sapiens) (UniProt P78324+Q08722)
Sequence (P78324 whole entry, looked up): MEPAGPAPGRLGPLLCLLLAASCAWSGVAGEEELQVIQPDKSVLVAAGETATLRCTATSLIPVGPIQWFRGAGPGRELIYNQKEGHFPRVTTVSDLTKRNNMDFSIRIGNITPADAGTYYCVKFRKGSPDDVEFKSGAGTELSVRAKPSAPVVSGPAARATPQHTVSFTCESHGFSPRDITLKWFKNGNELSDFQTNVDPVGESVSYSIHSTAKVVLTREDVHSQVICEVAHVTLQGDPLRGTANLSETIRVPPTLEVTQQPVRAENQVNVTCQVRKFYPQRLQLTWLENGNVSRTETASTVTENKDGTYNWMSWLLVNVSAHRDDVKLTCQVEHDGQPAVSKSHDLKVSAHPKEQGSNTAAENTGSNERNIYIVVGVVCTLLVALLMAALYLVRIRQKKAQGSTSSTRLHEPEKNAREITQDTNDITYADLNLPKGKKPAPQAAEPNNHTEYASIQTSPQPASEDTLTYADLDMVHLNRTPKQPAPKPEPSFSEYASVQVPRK
Sequence (Q08722 whole entry, looked up): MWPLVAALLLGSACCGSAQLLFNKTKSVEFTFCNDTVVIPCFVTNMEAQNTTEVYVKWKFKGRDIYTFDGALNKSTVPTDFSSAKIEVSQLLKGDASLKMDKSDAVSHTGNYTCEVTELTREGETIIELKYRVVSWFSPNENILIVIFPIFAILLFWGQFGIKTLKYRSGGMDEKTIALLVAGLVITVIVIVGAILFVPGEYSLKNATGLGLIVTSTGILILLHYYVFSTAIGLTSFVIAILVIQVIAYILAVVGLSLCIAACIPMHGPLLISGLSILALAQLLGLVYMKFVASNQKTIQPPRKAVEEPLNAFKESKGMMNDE
Assay: CD47-SIRPalpha protein protein interaction - LANCE assay qHTS validation (AID 1347057; active means well fitted curve in the direction sought with a large enough effect in the signal ratio, with a control signal flat, not every such curve was filed as active; the % refers to the signal ratio; further: potency means the concentration at half of the fitted maximal effect; on activity change, negative = inhibition: 0% is about no effect)
Conditions: Recombinant CD47-His / biotin-SIRPalpha, TR-FRET ratio; series mostly up to 38.3 µM; activity change, negative = inhibition: at the top concentration
How it was run: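 First, His-tagged CD47 and Eu-labelled anti-His antibody met the compound for 30 min; next, site-specifically biotinylated SIRPalpha was added for 30 min; finally streptavidin-APC was added before reading the TR-FRET ratio.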

| Structure (SMILES) | activity change, negative = inhibition | Potency |
| --- | --- | --- |
| CN(C(=O)Cc1ccc(Cl)c(Cl)c1)C(CN1CCCC1)c1cccc(OCC(=O)O)c1 (centres undefined) | 1.56% | – |
| CC1(C(=O)O)C2CCC(O2)C1(C)C(=O)O (centres undefined) | 0.396% | – |
| COC(=O)N1CCN(C(=O)Cc2ccc(Cl)c(Cl)c2)C(CN2CCCC2)C1 (centres undefined) | 1.6% | – |
| O=C1/C(=C/c2ccccc2)C[C@@]2(O)[C@H]3Cc4ccc(O)c5c4[C@@]2(CCN3CC2CC2)[C@H]1O5 | -0.488% | – |
| Nc1ccc(CCN2CCN(c3cccc(C(F)(F)F)c3)CC2)cc1 | 0.747% | – |
| C[C@]12Cc3cn4c(nc3C=C1CCC1C2CC[C@@]2(C)[C@H]1CC[C@@]2(O)C#N)nc1ccccc14 (some centres undefined) | 3.14% | – |
| CN(N=O)c1cc(O)ccc1O | -2.16% | – |
| Ic1ccccc1CNC1C2CCN(CC2)C1C(c1ccccc1)c1ccccc1 (centres undefined) | 1.06% | – |
| C[C@H](N)Cc1cccc(C(F)(F)F)c1 | 1.59% | – |
| N[C@@H](Cn1oc(=O)[nH]c1=O)C(=O)O | 1.93% | – |
| CO[C@H]1CC=C2CCN3CCC4=C(CC(=O)OC4)[C@]23C1 | 0.967% | – |
| CC(=O)c1c(O)c(C)c(O)c(Cc2c(O)c3c(c(C(=O)/C=C/c4ccccc4)c2O)OC(C)(C)C=C3)c1O | 2.55% | – |
| Cc1o[nH]c(=O)c1CC(N)C(=O)O (centres undefined) | -0.692% | – |
| C[N+]1(C)CCc2cc3c(cc2[C@H]1[C@@H]1OC(=O)c2c1ccc1c2OCO1)OCO3 | -0.99% | – |
| Oc1ccc2c3c1O[C@H]1c4[nH]c5ccccc5c4C[C@@]4(O)C(C2)N(CC2CC2)CCC314 (some centres undefined) | 0.396% | – |
| O=C(NC1CN2CCC1CC2)c1cc2ccoc2cn1 (centres undefined) | 1.7% | – |

| Structure (SMILES) | activity change, negative = inhibition | Potency |
| --- | --- | --- |
| CCCCCCCCCCCCCC(=O)O[C@@H]1[C@@H](C)[C@@]2(O)[C@@H](C=C(CO)C[C@@]3(O)C(=O)C(C)=C[C@@H]23)C2C(C)(C)[C@@]21OC(C)=O (some centres undefined) | -4.17% | – |
| C[C@H]1C2Cc3ccc(O)cc3[C@@]1(C)CCN2CC1CC1 | 0.22% | – |
| Oc1ccc2c3c1O[C@H]1c4oc5ccccc5c4C[C@@]4(O)C(C2)N(CC2CC2)CCC314 (some centres undefined) | -2.05% | – |
| Nc1cc2c(ncn2CCOCP(=O)(O)O)c(=O)[nH]1 | 0.911% | – |
| CNc1ccc2oc(C[C@H]3O[C@@]4(CC[C@H]3C)O[C@H]([C@H](C)C(=O)c3ccc[nH]3)[C@H](C)C[C@H]4C)nc2c1C(=O)O | 2.2% | – |
| NC(C(=O)O)c1cc(=O)[nH]o1 (centres undefined) | 1.48% | – |
| CN1CC[C@@]2(C)c3cc(O)ccc3N(C)C12 (some centres undefined) | 0.879% | – |
| O=c1ccc2[nH]cc(C3=CCNCC3)c2[nH]1 | 1.74% | – |
| CN(N=O)c1ccc(O)c(O)c1 | – | 18.5 µM (active) |
| O=C1C=CC(=O)C=C1 | 0.234% | – |
| CC(C)(C)OC(=O)NC1[C@H]2CNC[C@@H]12 (some centres undefined) | 0.212% | – |
| C[C@H](N)CN1CCc2ccc(Br)cc21 | -0.0232% | – |
| NC(=O)COc1c(F)cc(SCCNS(=O)(=O)c2ccccc2)cc1F | 0.044% | – |
| C=CCN1C[C@@H](C)N([C@H](c2ccc(C(=O)N(CC)CC)cc2)c2cccc(OC)c2)C[C@@H]1C | 1.21% | – |
| C=CCN1CCC23c4c5ccc(O)c4O[C@H]2C(=O)CC[C@@]3(O)C1C5 (some centres undefined) | 0.715% | – |
| CCCn1c(=O)c2[nH]c(C3CCCC3)nc2n(CCCOC(=O)c2ccc(S(=O)(=O)F)cc2)c1=O | -0.193% | – |
